Reference: PubChem BioAssay AID2158 (National Center for Advancing Translational Sciences (NCATS), 2009)
Values joined by “and” are separate entries in the source; they are usually repeats but may differ in a detail not shown here. Equal entries are not always repeated. Inconclusive results are not listed. Where a structure was tested more than once in an assay, its records may differ in their call. A number with no mark means an inactive call. Active and inactive are the calls of the source. Calls come from the whole dose curve; as a rule, active = well fitted inhibition curve with a large enough effect; inconclusive = small, poorly fitted or top-dose-only effect; inactive = no such curve, though single readings can be large or run the other way.

These molecules were tested against Cruzipain (Trypanosoma cruzi) (UniProt P25779) (assay: Confirmation qHTS Assay for Inhibitors of Cruzain). Conditions: purified cruzain, Z-FR-AMC fluorescence, 0.01% Triton.
Summary of the method: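 Reaction progress from the 60 s rise in AMC fluorescence (ex 360, em 450 nm) after adding 2 uM Z-FR-AMC. Before this, 1.5 nM cruzain sat 15 min at room temperature with compound in pH 5.5 acetate buffer with 5 mM DTT and 0.01% Triton X-100.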
Note: nearly all actives have a fitted effect of over 40% in size.
Potency is the fitted concentration of half-maximal effect.
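Throughout, for activity change, negative = inhibition: plate controls were uninhibited enzyme control for no effect and buffer wells lacking enzyme for full effect.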

Sequence of Cruzipain (Trypanosoma cruzi) (P25779 123-467 limits assumed): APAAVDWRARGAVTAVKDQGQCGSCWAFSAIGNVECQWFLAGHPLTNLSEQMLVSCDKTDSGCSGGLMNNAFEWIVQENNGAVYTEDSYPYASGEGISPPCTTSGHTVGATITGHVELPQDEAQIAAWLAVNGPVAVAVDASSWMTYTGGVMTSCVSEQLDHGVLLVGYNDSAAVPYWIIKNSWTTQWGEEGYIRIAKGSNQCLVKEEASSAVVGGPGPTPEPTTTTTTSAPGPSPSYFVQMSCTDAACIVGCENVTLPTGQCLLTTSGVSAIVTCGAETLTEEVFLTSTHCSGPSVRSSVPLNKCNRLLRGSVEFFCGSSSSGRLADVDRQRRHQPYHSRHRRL

Compound | Potency | activity change, negative = inhibition
CSCC[C@H](NC(=O)COc1ccc(Cl)cc1Cl)c1nc2ccccc2[nH]1 | 2.82 µM (active) | –
COc1cc(-c2nn3c(-c4cc(-c5ccccc5)n[nH]4)nnc3s2)cc(OC)c1OC | – | -7.01%
CNc1oc(Cc2ccccc2)nc1S(=O)(=O)c1ccccc1 | 7.08 µM (active) | –
CC1(C)Cc2c(C#N)c(N3CCN(C(=O)c4ccccc4)CC3)nc(-c3ccco3)c2CS1 | 15.8 µM (active) | –
Cc1ccccc1C(=O)NCC(=O)OC(C(=O)Nc1cc(C(F)(F)F)ccc1Cl)c1ccccc1 (stereo not given) | 12.6 µM (active) | –
Cc1cccc(C)c1OCCCn1c(CCNC(=O)C2CCCCC2)nc2ccccc21 | 1.26 µM (active) and 1.58 µM (active) | –
N#Cc1nc(Nc2cccc(Cl)c2)nc(NC2CCCC2)n1 | 0.0794 µM (active) | –
CCc1ccc(NC(=O)Cn2c(SCc3ccc(C)cc3)nc3ccncc32)cc1 | – | -7.51%
N#Cc1nc(NCCO)nc(Nc2ccccc2)n1 | 1.58 µM (active) | –
NNC(=O)C(C(=O)OCc1ccccc1)c1ccccc1 (stereo not given) | – | -1.2%
CC(C)C[C@H](N)c1nnc(S(=O)(=O)Cc2cccc(F)c2)o1 | 15.8 µM (active) | –
O=C(NCCc1nc2ccccc2n1CCOc1ccc2ccccc2c1)C1CCCCC1 | 3.55 µM (active) | –
COc1nc(C#N)nc(N2CCCC2)n1 | 3.98 µM (active) | –
Cc1ccccc1OCC(=O)NCC(=O)OCC(=O)c1ccc2ccccc2c1 | 14.1 µM (active) | –
Cc1cccc(C(=O)NCC(=O)OCC(=O)c2ccc3ccccc3c2)c1 | 12.6 µM (active) | –
Cc1ccc(C(=O)NC2CCN(C#N)CC2)cc1 | – | -5.84%
CCC(C(=O)NC1CCCCC1)n1c(SCc2ccccc2F)nc2ccncc21 (stereo not given) | 4.47 µM (active) | –
COc1cccc(CN2C(=O)c3ccccc3Sc3ccc(C(=O)NCCc4ccc(Cl)cc4)cc32)c1 | – | 5.18%
O=C(CNC(=O)c1ccccc1)OC(C(=O)Nc1cc(C(F)(F)F)ccc1Cl)c1ccccc1 (stereo not given) | 5.01 µM (active) | -10.9% and -27.8%
CC(C)COC(=O)c1nnsc1NC(=O)Nc1ccccc1 | – | -3.71%

Compound | Potency | activity change, negative = inhibition
O=c1cc(-c2cccc(Br)c2)nc(-c2ccccc2F)o1 | 11.2 µM (active) | –
C[C@H](CCC(=O)O)[C@H]1CC[C@@H]2[C@@H]3[C@@H](O)C[C@H]4C[C@@H](O)CC[C@@]4(C)[C@H]3CC[C@@]21C | – | 2.73%
CCc1ccc(C(=O)COC(=O)CNC(=O)C2CCCCC2)cc1 | 7.08 µM (active) | –
CC(C)(C)OC(=O)Cc1nnc(-c2cc3ccccc3[nH]2)o1 | – | 0.423%
O=C1/C(=C/c2ccco2)CCc2ccccc21 | 2.51 µM (active) | –
COc1cc(Cl)c(C)cc1NC(=O)C(OC(=O)CNC(=O)c1ccccc1)c1ccccc1 (stereo not given) | 31.6 µM (active) | –
CCCCNC(=O)Cn1c(SCc2cccc(C)c2)nc2ccncc21 | – | -22.6%
O=C(NC(=S)Nc1cccc(Cl)c1N1CCCC1)c1ccc(-c2cccc([N+](=O)[O-])c2)o1 | – | -8.07%
CC(C)(C)c1ccc(Nc2nc(C#N)nc(NC3CCCC3)n2)cc1 | 3.55 µM (active) | –
Cc1oc(=O)c(NC(=O)c2cccc(Cl)c2)cc1C(=O)c1ccccc1 | – | -24.6%
COc1ccc(OC)c(C(=O)COC(=O)CNC(=O)C2CCCCC2)c1 | 7.08 µM (active) | –
COc1cc(OC)c(-c2nn3c(-c4cc(C)[nH]n4)nnc3s2)cc1OC | – | -21.4%
Cc1cc(=O)oc2cc(OCC(=O)N3CCOCC3)ccc12 | 8.91 µM (active) | –
CC(C)CC(=O)OC1C(N2CCOCC2)c2c(ccc(/C=C/C(=O)N3CCOCC3)c2O)OC1(C)C (stereo not given) | – | -26%
NC(=S)N/N=C/c1ccc(-c2ccc(Cl)c(Cl)c2)o1 | 2 µM (active) | –
Cc1ccc(C(=O)COC(=O)CNC(=O)COc2ccccc2C)cc1C | 14.1 µM (active) | –
N#CN1CCC(NC(=O)c2ccc(C(F)(F)F)cc2)CC1 | – | -6.84%
CC(C)(C)CNc1nc(C#N)nc(Nc2ccccc2)n1 | 2 µM (active) | –
O=C(Cc1ccccc1)NCC(=O)OCC(=O)c1cccc2ccccc12 | 25.1 µM (active) | –
